# In the supplement of paper PMC10981050:
# Values joined by “and” are separate entries in the source; they are usually repeats but may differ in a detail not shown here. Equal entries are not always repeated. Structures can show the parent of a compound that is named as a salt.
# Key:
# Test in all cases: cell viability relative to vehicle control; higher = less cytotoxic
# Conditions in all cases: 10 µM
# K562 = test system: K562
# Method in brief: (§1)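 Mutant clones made by CRISPR editing and their isogenic wild-type counterparts, from four leukaemia lines, were exposed to a single 10 µM dose of each library compound for 48 h. The supernatant was then removed and CellTiter-Glo luminescence was read. Viability was reported as percent of the on-plate vehicle control.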
# MARIMO = test system: MARIMO
# Method in brief: as §1
# MOLM14 = test system: MOLM14
# Method in brief: as §1
# OCI-AML2 = test system: OCI-AML2
# Method in brief: as §1
SMILES,cell viability (K562; SRSF2 genotype: SRSF2 P95H/wt),cell viability (K562; SRSF2 genotype: SRSF2 wt/wt),cell viability (MARIMO; SRSF2 genotype: SRSF2 P95H/wt),cell viability (MARIMO; SRSF2 genotype: SRSF2 wt/wt),cell viability (MOLM14; SRSF2 genotype: SRSF2 P95H/wt),cell viability (MOLM14; SRSF2 genotype: SRSF2 wt/wt),cell viability (OCI-AML2; SRSF2 genotype: P95H/wt),cell viability (OCI-AML2; SRSF2 genotype: wt/wt)
CC/C=C(\C(=O)N[C@@H]1C(=O)N2C(C(=O)OCOC(=O)C(C)(C)C)=C(COC(N)=O)CS[C@H]12)c1csc(N)n1 [Cefcapene Pivoxil Hydrochloride],101% and 102%,109%,93.2%,103%,97.3%,105%,114%,106%
Nc1nc(-c2ccco2)c2cnn(Cc3ccccc3F)c2n1 [A2AR antagonist 1],76% and 77.7%,72.9%,73.4%,70.2%,88.9%,98.6%,91.6%,88.5%
OCC1OC(Oc2ccc(O)cc2)C(O)C(O)C1O (stereo not drawn) [alpha-Arbutin],99.8% and 105%,98.6%,104%,111%,103%,109%,98.8%,101%
O=CO [Formate],101% and 91.4%,99%,97.5%,104%,102%,106%,96.7%,96%
Cc1[nH]c(/C=C2\C(=O)Nc3ccc(S(=O)(=O)Cc4c(Cl)cccc4Cl)cc32)c(C)c1C(=O)N1CCC[C@@H]1CN1CCCC1,0.5% and 0.24%,81.8%,76.3%,87.6%,42%,46.8%,0.12%,0.09%
CCCc1nn(C)c2c(=O)[nH]c(-c3cc(S(=O)(=O)N4CCN(C)CC4)ccc3OCC)nc12 [Sildenafil Mesylate],103% and 96.9%,103%,99%,108%,107%,103%,110%,105%
N#CC(=C(/N)Sc1ccccc1N)/C(C#N)=C(\N)Sc1ccccc1N,70.5% and 77.5%,72.7%,38.2%,37.1%,54.9%,57.2%,48.9%,48.1%
COc1cccc(-n2c(=O)[nH]c3cc(Cl)n(-c4ccc(-c5cccc(OC)c5O)cc4)c3c2=O)c1,91.6% and 97.4%,93%,108%,117%,107%,102%,95.8%,97.3%
NC(=O)Cc1c[nH]c2ccccc12 [Indole-3-acetamide],97.9% and 97.4%,107%,98%,100%,92.9%,103%,107%,115%
O=C(Nc1c[nH]nc1-c1nc2ccc(CN3CCOCC3)cc2[nH]1)NC1CC1,26.9% and 28.6%,15.8%,6.33%,2.59%,1.54%,0.83%,2.98%,15.3%
Cc1cc(N2CCN([C@@H]3CN[C@H](C(=O)N4CCSC4)C3)CC2)n(-c2ccccc2)n1 [Teneligliptin hydrobromide],90.4% and 78%,83.5%,86.8%,95.5%,84.8%,89%,94.2%,91.8%
COCCCc1sc(-c2ccccc2)nc1C(=O)Nc1ccccc1-c1nc2cc(CN3CCCC3)cnc2s1,75.7% and 55.8%,76.6%,82.7%,83.6%,76.7%,92.5%,52.1%,76.2%
CC(C)(CO)n1cc(C(=O)c2cncc(NC(=O)Cc3ccc(Cl)cn3)c2)c2cnc(N)nc21,104%,111%,115%,109%,64.3%,76.5%,107%,93.4%
CN1CCN(c2cccc(Nc3nc4c(-c5ccc(S(C)(=O)=O)cc5)cccn4n3)c2)CC1,68% and 76.9%,70.5%,67.1%,67.8%,3.24%,3.52%,11.9%,22.6%
CCOC(=O)c1cnc2ccc(-c3cncc(NS(=O)(=O)c4ccccc4)c3)cn12,22.4% and 35.9%,34.2%,17.1%,20%,3.14%,4.38%,2.77%,9.47%
CC1=C(C(=O)OC(C)C)C(c2cccc([N+](=O)[O-])c2)C(C(=O)OC2CN(C(c3ccccc3)c3ccccc3)C2)=C(N)N1 (stereo not drawn) [Azelnidipine],74.3% and 58.4%,58.8%,58.1%,80.1%,82.1%,82.3%,71.3%,58%
CC(C)[C@H]1CC[C@H](C(=O)N[C@H](Cc2ccccc2)C(=O)O)CC1 [Nateglinide (Starlix)],103% and 101%,98.8%,97.8%,101%,97.9%,99.3%,105%,97.5%
CN1c2ccccc2C(=O)Nc2cnc(Nc3ccc(N4CCC(O)CC4)cc3)nc21,16.4% and 22.1%,15.7%,69.5%,83.9%,57.2%,39.6%,51%,49.3%
O=C1NC(=NCc2cccs2)S/C1=C\c1ccc2ncccc2c1,92% and 98.2%,98.2%,50.9%,77.9%,37%,41.1%,53.8%,57.1%
CC(=CCNc1ncnc2nc[nH]c12)CO [Trans-Zeatin],100% and 95.4%,104%,99%,108%,98.3%,103%,104%,97.4%
CCc1ccc(CCOc2ccc(CC3SC(=O)NC3=O)cc2)nc1 (stereo not drawn) [Pioglitazone (Actos)],98.5% and 116%,109%,104%,103%,102%,108%,111%,103%
